# Experimental data from PubChem BioAssay AID1063 (University of Pittsburgh Molecular Library Screening Center, 2008).
# About 18,000 (9%) of roughly 200,000 compounds were called active. The sample holds actives, similar compounds and a random draw of the others, so the mix is not that of the screen. No stated cut-off is given here; in the data, active means inhibition above about 50%; inactive means the rest.
# Assay: antileishmanial activity against promastigotes – primary screen (AID 1063);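 further: promastigotes grown with compound for 44 hours at 28 °C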
# Conditions: Leishmania major promastigotes, resazurin fluorescence viability; at 10 µM; stronger effect = higher value
row,SMILES,inhibition
1,O=C(/C=C/c1ccc(Cl)cc1)Nc1ccc(S(=O)(=O)Nc2ncccn2)cc1,63.3% (active)
2,C=CCn1c(CCc2ccc(OC(C)C)cc2)n[nH]c1=S,1.12% (inactive)
3,COC(=O)c1sc2ncccc2c1OCc1ccc(Cl)cc1Cl,-2.34% (inactive)
4,N/C(=N\OC(=O)CCCC(=O)O)c1ncc(C(F)(F)F)cc1Cl,-0.94% (inactive)
5,CCC(CC)C(=O)Nc1ccc(S(=O)(=O)Nc2nccs2)cc1,6.97% (inactive)
6,O=C(CSc1nncs1)NC1CCCc2ccccc21 (centres undefined),-8.28% (inactive)
7,CCC(C)(NC(=O)c1ccccn1)C(=O)NC1CCCCC1 (centres undefined),0.94% (inactive)
8,COc1ccc(-n2cnnc2SCC(=O)Nc2cccc([N+](=O)[O-])c2)cc1,-9.51% (inactive)
9,O=C(CSc1ccccc1F)NC1CCS(=O)(=O)C1 (centres undefined),1.43% (inactive)
10,Cc1ccc2[nH]c(=O)c(CC=C(Cl)Cl)c(C)c2c1,5.81% (inactive)
11,NC(=O)C1=C[C@H](c2csc3ccccc23)C[C@H](OCc2ccc(CO)cc2)O1,14.5% (inactive)
12,COc1cccc(CC(=O)N2CCCC(CCC(=O)N3CCN(c4ccccn4)CC3)C2)c1 (centres undefined),8.58% (inactive)
13,CCn1c(COc2c(C)cccc2C)nnc1SCc1nc2ccccc2c(=O)[nH]1,4.15% (inactive)
14,Cc1cccc(N(CC(=O)N=Nc2c(O)[nH]c3ccccc23)S(C)(=O)=O)c1C,95.3% (active)
15,COc1ccc(NC(=O)c2c(C)oc3c2CCCC3)cc1,-5.6% (inactive)
16,c1ccc2c(c1)OCC(CNc1ncnc3nc[nH]c13)O2 (centres undefined),-3.1% (inactive)
17,COc1cc(NC(=O)COC(=O)c2cnc(C)cn2)c(C)cc1[N+](=O)[O-],-4.51% (inactive)
18,Cc1ccc2[nH]c(C)c(CCNC(=O)NC3CCCCC3)c2c1,5.48% (inactive)
19,O=C(N/N=C/c1ccc([N+](=O)[O-])o1)c1cccc(S(=O)(=O)N2CCOCC2)c1,99.2% (active)
20,Cc1cc2ccccn2c1C(=O)c1cccc(S(=O)(=O)N2CCOCC2)c1,15.2% (inactive)
21,COc1cc2nc(CN(C)Cc3ccc(F)cc3)[nH]c(=O)c2cc1OC,9.19% (inactive)
22,CC(C(=O)NCC1CCCCC1)N(C)Cc1cccc(Cl)c1 (centres undefined),-1.13% (inactive)
23,O=c1cc(CO)oc(C(Nc2cccc(C(F)(F)F)c2)c2ccccn2)c1O (centres undefined),2.74% (inactive)
24,Cc1c(Cl)c([N+](=O)[O-])nn1CCCC(=O)Nc1cc(Cl)ccc1Cl,0.47% (inactive)
25,CC(NC(=S)Nc1ccc(OC(F)F)cc1)c1ccc(F)cc1 (centres undefined),36.8% (inactive)

row,SMILES,inhibition
1,COc1cc(COCC(O)CN2CCN(Cc3ccc4c(c3)OCO4)CC2)cc(OC)c1OC (centres undefined),2.04% (inactive)
2,Cc1csc(OCC(=O)Nc2ccc(C)c(C)c2)n1,-3.8% (inactive)
3,O=C(Nn1cnc2ccccc2c1=O)c1ccc([N+](=O)[O-])cc1Cl,-9.04% (inactive)
4,Cc1cccc(NC(=S)NCc2ccc3[nH]c4c(c3c2)CCCC4)c1,11.1% (inactive)
5,Cc1ccc(C(=O)NN(CCC#N)C2=NS(=O)(=O)c3ccccc32)cc1,-9.19% (inactive)
6,CC(=O)c1c(C)[nH]c(C(=O)OCC(=O)NCCC(C)C)c1C,3.75% (inactive)
7,Cc1ccc(-c2csc3nnc(SCC(=O)NCc4ccco4)n23)cc1,-1.56% (inactive)
8,Cc1ccc(NC(=S)N(CCCN2CCC(C)CC2)Cc2ccco2)cc1,37.4% (inactive)
9,Cc1ccccc1-n1c(SCC(=O)NCc2cccs2)nnc1-c1ccncc1,53% (active)
10,CC(C)(C)NC(=O)CN(C(=O)c1ccc(Cl)nc1)c1cccc2ccccc12,31.5% (inactive)
11,C/[N+]([O-])=C\c1ccc([N+](=O)[O-])o1,98.5% (active)
12,CCOc1cc(NC(=S)NCCCN(C)C)c(OCC)cc1NC(=O)C1CC1,-0.62% (inactive)
13,CCOC(=O)Cc1ncccc1C(=O)Nc1ccc(OC)cc1,-2.87% (inactive)
14,CCSc1sc(CC)cc1C=O,5.02% (inactive)
15,CN(C)CCNC(=O)/C(=C/c1cccc([N+](=O)[O-])c1)NC(=O)c1ccccc1,68.3% (active)
16,CC(=O)NC(Cc1ccccc1)C(=O)NC1CCN(c2ncccc2[N+](=O)[O-])CC1 (centres undefined),57.3% (active)
17,Cc1c(C(=O)Nc2ccccc2)sc2nc3n(c(=O)c12)CCCCC3,61.8% (active)
18,Cc1ccccc1N1C(=O)C(Oc2ccc(Cl)cc2)C1CNCC1CCCO1 (centres undefined),14.7% (inactive)
19,CCOC(=O)COc1ccc([N+](=O)[O-])cc1,62.2% (active)
20,CCOC(=O)c1ccc(NC(=O)c2cc(=O)[nH]c3ccccc23)cc1,-7.03% (inactive)
21,O=C(NCCCN1CCCCCC1)c1ccc(N2CCCC2=O)cc1,0.31% (inactive)
22,CCCc1nc(SCC(=O)Nc2ccccc2OC)c2c(=O)n(C)c(=O)n(C)c2n1,-9.77% (inactive)
23,COC(=O)C1CCN(C(=O)c2cc(=O)[nH]c3ccccc23)CC1,-2.57% (inactive)
24,CC1(C)OC(=O)C(=CSc2ccc(C(C)(C)C)cc2)C(=O)O1,-9.81% (inactive)
25,Cc1cccc(CSc2nc3c(c(=O)n2C)SCC3)c1,7.35% (inactive)

row,SMILES,inhibition
1,Cn1c(=O)c2c(ncn2CC(=O)N/N=C/c2cn[nH]c2-c2ccc(F)cc2)n(C)c1=O,-7.31% (inactive)
2,CC(C)OC(=O)CN1CCN(c2ccc(Cl)cc2)CC1,-1.87% (inactive)
3,COc1ccc(-c2nc(N)sc2C2(O)C(=O)Nc3c(Br)cc(F)cc32)cc1OC (centres undefined),-2.63% (inactive)
4,C/C(N)=C(/C#N)C(=O)COC(=O)c1cc(-c2ccc(C)cc2)nc2ccccc12,18.1% (inactive)
5,COc1ccc(CN2CCCC(C(=O)c3ccc(Cl)cc3)C2)cc1Cn1cncn1 (centres undefined),32% (inactive)
6,CC(CN1CCCCC1)OC(=O)c1ccccc1Cl (centres undefined),-4.92% (inactive)
7,COc1cc(/C=N/NC(=S)Nc2cccnc2)cc(OC)c1O,-1.76% (inactive)
8,COc1ccccc1-c1nnc(SCC(=O)Nc2ccccc2)o1,2.06% (inactive)
9,Cc1cc(C(=O)CC#N)c(C)n1-c1c(C)n(C)n(-c2ccccc2)c1=O,-0.96% (inactive)
10,CCCCNc1nc2c(c(=O)n(C)c(=O)n2C)n1Cc1cccc(OC)c1,4.44% (inactive)
11,Cc1ccccc1NC(=O)CN1C(=O)N/C(=C\c2cccn2-c2cccc(C(=O)O)c2)C1=O,-4.64% (inactive)
12,O=C(Nc1cccc(NC(=O)c2ccco2)c1)c1cnccn1,20.6% (inactive)
13,COc1cc2[nH]c(=S)n(Cc3ccc(F)cc3)c(=O)c2cc1OC,-5.46% (inactive)
14,COc1cc(C(=O)N2C(=O)c3cccc(N)c3C2=O)cc(OC)c1OC,-3.21% (inactive)
15,Cc1ccc(N=C2NC(=O)c3cccc([N+](=O)[O-])c32)cc1,-1.43% (inactive)
16,CCc1ccc(Nc2nnc(SCC(=O)c3ccc4c(c3)NC(=O)CO4)s2)cc1,-5.5% (inactive)
17,Cc1ccc(O)c(CCc2ccccc2)n1,87.9% (active)
18,O=S(=O)(Nc1ccccn1)c1cccc(S(=O)(=O)c2ccc(Cl)cc2)c1,-10.8% (inactive)
19,COCCNc1nc2nonc2nc1N1CCCC1c1nccs1 (centres undefined),-4.44% (inactive)
20,Cc1ccc(S(=O)(=O)N(NC2=NS(=O)(=O)c3ccccc32)C(=O)c2ccccc2)cc1,53% (active)
21,COCCN(CCOC)S(=O)(=O)c1ccc(C(=O)Nc2nc3c(s2)CCc2ccccc2-3)cc1,78.1% (active)
22,S=C(c1ccc(-c2ccccc2)o1)N1CCCCC1,12.2% (inactive)
23,O=C(Nc1cc(-c2nn(CC(=O)N3CCCCC3)c(=O)c3ccccc23)ccc1N1CCOCC1)c1ccc(Cl)cc1,0.47% (inactive)
24,N#CC1=C(SCc2ccc(C#N)cc2)N=C(N)C(c2nc(-c3ccccc3)cs2)C12CCCCC2 (centres undefined),98% (active)
25,Cc1ccc(S(=O)(=O)CCC(=O)OCc2ccccc2)cc1,-3.07% (inactive)

row,SMILES,inhibition
1,CCOC(=O)C1C(c2ccc(Cl)cc2)NC(=S)NC1(O)C(F)(F)F (centres undefined),-2.87% (inactive)
2,c1ccc(CSCCc2ccncc2)cc1,1.66% (inactive)
3,CC1CC2=C(CC1/C=N/NC(N)=S)C(C)(C)CCC2 (centres undefined),100% (active)
4,O=C(Nc1ccc2c(c1)OCO2)c1ccc(N2C(=O)c3ccccc3C2=O)cc1,-0.72% (inactive)
5,COc1ccc(C2=NN(c3nc4ccccc4s3)C(=O)C2)cc1,-7.22% (inactive)
6,COc1ccc(CN(C(=O)c2cccs2)c2nccs2)cc1OC,0.69% (inactive)
7,CCOC(=O)c1c(C)[nH]c2c1-c1ccccc1C(=O)C2=O,100% (active)
8,O=C(N/N=C/c1ccccc1O)/C(=C/c1ccccc1)CCO,97.6% (active)
9,CC(C)(C)OC(=O)N/N=C/c1cn(-c2ccccc2)nc1-c1cccnc1,21.8% (inactive)
10,CN1CCN(S(=O)(=O)c2cccc(C(=O)O)c2)CC1,-1.21% (inactive)
11,Cc1nn(CC(=O)Nc2nc3ccccc3s2)c(C)c1[N+](=O)[O-],50.5% (active)
12,COc1cccc(CNC(=O)c2n[nH]c3ccccc23)c1,6.49% (inactive)
13,Nc1nonc1-n1nnc(C(=O)N/N=C/c2cc(Br)ccc2O)c1CSC1=NCCS1,50.8% (active)
14,Cc1cc(C(F)F)n2nc(C(=O)Nc3ccc(S(=O)(=O)NC45CC6CC(CC(C6)C4)C5)cc3)nc2n1,99% (active)
15,CC(=O)N/C(=C/c1ccc(Cl)cc1)C(=O)NCCc1c[nH]c2ccccc12,92.8% (active)
16,COc1ccc(CN2CCN(Cc3cn(C)nc3-c3ccccc3)CC2CCO)c(C)c1C (centres undefined),-0.96% (inactive)
17,COc1cccc(NC(=O)C(C)Oc2ccccc2)c1 (centres undefined),-5.27% (inactive)
18,CN(C)/C=C(/C(=O)c1ccccc1Cl)S(C)(=O)=O,3.15% (inactive)
19,COc1ccc(N2C(=O)C(Cc3ccccc3)NC2=S)cc1 (centres undefined),-0.72% (inactive)
20,Cc1ccc(N=Cc2c(O)cc(C)oc2=O)c(C)c1,-1.99% (inactive)
21,C=CCn1c(CSc2nc3ccccc3s2)nnc1SCC(=O)NCc1ccco1,-0.85% (inactive)
22,N#C/C(=C/c1cccc([N+](=O)[O-])c1)c1nnc2n1CCCCC2,81.3% (active)
23,CCOc1ccccc1/C=N/NC(=O)CNC(=O)COc1ccccc1,-1.93% (inactive)
24,O=C(CCNC(=O)Cn1ccc2ccccc2c1=O)NCCC1=CCCCC1,-3.42% (inactive)
